In all, about 190,000 compounds went through this assay and about 3,100 (1.6%) were called active. No stated cut-off is given here; in the data, active means fold change above about 3.3; inconclusive means no clear call, values can overlap the other calls; inactive means below that. The sample as a whole holds a higher share of actives than the screen did.

From PubChem BioAssay AID1239 (SRMLSC, 2008) come the findings set out here.

The nature of the test: NF-kB upregulation, human neuronal cells – cell-based, HTS, primary screen (AID 1239). The note with it: NF-kB reporter expression, at 12.5 µM, stronger effect = higher value.
As for `Cn1cc(Cl)c(C(=O)NNC(=S)Nc2cccc(Cl)c2)n1`, the fold change was 1.46 (inactive).
With `COc1cc(CN2CCNC(=O)C2CC(=O)NCCc2ncccc2C)cc(OC)c1` (centres undefined) the figure was 1.05 (inactive); with `Cc1csc(NC(=O)Nc2ccccc2[N+](=O)[O-])n1`, 3.38 (active); with `Cc1ccc(S(=O)(=O)Nc2nc3ccccc3s2)cc1[N+](=O)[O-]`, 1.51 (inactive).
For `CCOc1nc(-c2ccc(OC)cc2)ccc1-c1noc(-c2cc(OC)c(OC)c(OC)c2)n1`, the fold change is 1.01 (inactive).
With `CCCCOc1ccc(C(=O)NCc2ccncc2)cc1` the figure was 1.15 (inactive); with `COc1ccc(-n2nc3c(c2NC(=O)c2ccc(N4C(=O)CCC4=O)cc2)CSC3)cc1`, 1.2 (inactive).
As to `CC(=O)Nc1ccc(NC(=O)C(C)n2c3ccccc3c3nc(=O)cc(C)n32)cc1` (centres undefined), the fold change is 1.25 (inactive).
With `CCOC(=O)N1CCN(Cc2nc3c(c(=O)n(C)c(=O)n3C)n2Cc2ccccc2)CC1` the figure was 1.26 (inactive); with `CC(C)(C)c1csc(NC2=NS(=O)(=O)c3ccccc32)n1`, 3.56 (active); with `COc1ccc(/C=C2\CCc3ccccc3C2=O)c(OC)c1OC`, 1.7 (inactive).
With `Cc1ccc(-c2cn(S(=O)(=O)c3cccc([N+](=O)[O-])c3)nc2N)cc1` the figure was 1.2 (inactive); with `CC(C)CCC(C)NC(=O)c1ccc2nccnc2c1` (centres undefined), 1.64 (inactive); with `O=C(c1cccc(C(=O)N2CCc3ccccc32)n1)N1CCc2ccccc21`, 0.82 (inactive).
With `COc1ccc(-c2csc(NC(=O)CCCc3cccs3)n2)cc1` the figure was 0.87 (inactive).
In the case of `COCCN(C(=O)CCC(=O)Nc1nccs1)C(C(=O)NC(C)(C)C)c1ccc(Cl)cc1` (centres undefined), the fold change was 1.27 (inactive).
`COc1ccc(OC)c(NC(=O)CN2CCN(C(=O)c3ccco3)CC2)c1`: the fold change was 1.07 (inactive).
With `O=C(OCc1ccc(Br)cc1)c1cccc(-c2nnc(-c3ccccc3)o2)c1` the figure was 1.7 (inactive); with `Cc1cc(OCC(=O)NC2CCN(C)CC2)ccc1[N+](=O)[O-]`, 0.99 (inactive).
On to `CCCCCCCCC(=O)NCCOc1ccccc1`, for which the fold change is 1.12 (inactive).
Regarding `O=C(Nc1ccc2c(c1)OCCO2)c1ccc(Cl)c(S(=O)(=O)N2CCCCC2)c1`, the fold change is 0.9 (inactive).
`CCCC(=O)Nc1ccc(C(=O)N/N=C/c2ccc[nH]2)cc1`: the fold change was 6.81 (active).
As for `O=C(COc1ccccc1[N+](=O)[O-])NC1CC1`, the fold change was 1.17 (inactive).
Under `O=C(Nc1ccccc1)c1ccccc1NC(=O)C(F)(F)F` stands 0.9 (inactive); under `Cc1ccc(N=Cc2c(O)n(-c3nccs3)c(=O)c3ccccc23)c(C)c1`, 1.01 (inactive); under `Cc1nc(-c2ccc(NC(=O)c3cccs3)cc2)cs1`, 5.59 (active).
With `CCCCCc1ccc(-c2ccc(C(=O)O)cc2)nc1` the figure was 6.88 (active).
In the case of `O=C(Nc1ccc2c(c1)OCCO2)C1CCCN(c2ncccn2)C1` (centres undefined), the fold change was 4.28 (active).
For the compound `CCN(CC)P(=O)(Nc1ccc(SC(F)F)cc1)c1ccc(N(C)C)cc1NC(=O)c1ccco1` (centres undefined), the fold change was 0.57 (inactive).
Under `S=C(Nc1cccc(Cl)c1)Nc1ccc2cn[nH]c2c1` stands 1.36 (inactive); under `CCCCSc1nnc(-c2ccc(C)cc2)o1`, 3.57 (active).
With `COc1ccc(NC(C)=O)cc1NC(=O)CN1CCN(c2ccccn2)CC1` the figure was 1.04 (inactive); with `COc1cc(SC)ccc1C(=O)Nc1nc(C)cs1`, 0.52 (inactive).
With `O=C(C1CCN(C2CCN(Cc3cccc4c3OCO4)CC2)CC1)N1CCOCC1` the figure was 1.05 (inactive); with `O=c1oc2ccccc2cc1-c1csc(Nc2ccc(O)cc2)n1`, 7.39 (active).
Take `Cc1ccc(C(=O)Nc2cccc3ncccc23)cc1[N+](=O)[O-]`: the fold change was 1.38 (inactive).
Under `COc1ccc(/C=C/CN2CCCC(C(=O)c3cc(F)ccc3F)C2)cc1` (centres undefined) stands 1.06 (inactive); under `O=C(Nc1cccc(S(=O)(=O)Nc2ccc(Cl)cc2)c1)c1ccc2c(c1)OCCO2`, 0.68 (inactive); under `COc1ccc(Nc2ncc(F)c(N3CCOCC3)n2)cc1`, 3.96 (active).
Under `CSCC(=O)N1CCCC(C(=O)c2cc(F)ccc2F)C1` (centres undefined) stands 1.18 (inactive); under `CNc1nc2c(C)cccn2c(=O)c1C=Nc1ccc(OC)cc1`, 1.61 (inactive).
As to `COc1ccccc1-c1cc(C(=O)N2CCCCC2)no1`, the fold change is 6.86 (active).
Under `O=C(Nc1nc(-c2cccnc2)cs1)c1ccccc1F` stands 1.73 (inactive); under `COc1ccccc1-c1cc(C(=O)NCCCn2ccnc2)no1`, 1.28 (inactive); under `COc1cc(SC)ccc1C(=O)NCCOc1ccccc1Cl`, 5.99 (active).
For `CN(NC(=O)c1ccccc1F)c1nc(C(F)(F)F)nc2ccccc12`, the fold change was 1.67 (inactive).
Under `O=C(COc1ccc([N+](=O)[O-])cc1)Nc1ccc(N2CCCC2)cc1` stands 1.07 (inactive).
In the case of `Cn1c(=O)n(C)c2cc(C(=O)Nc3ccc4c(c3)OCO4)ccc21`, the fold change is 1.54 (inactive).
With `Cc1c(NC(=O)CSc2cccc3cccnc23)c(=O)n(-c2ccccc2)n1C` the figure was 7.73 (active); with `Cc1nc2ccccc2c(C)c1C(=O)c1ccc(F)cc1`, 0.8 (inactive).
For the compound `COC(c1ccccc1)c1nnc(CCC(=O)N2CCN(CCOc3ccccc3)CC2)o1` (centres undefined), the fold change is 1.23 (inactive).
Turning to `Cc1ccc(-c2cn3cc([N+](=O)[O-])ccc3n2)cc1`, the fold change is 4.75 (active).
Under `COC(=O)C(C)NC(=O)COc1ccc2ccccc2c1` (centres undefined) stands 1.1 (inactive).
Under `COc1ccc(C(=O)/C=C/Nc2ccccn2)cc1` stands 2.22 (inactive); under `CCCC(=O)Nc1cccc(-c2cn3ccsc3n2)c1`, 1.3 (inactive).
For the compound `O=C(Nc1cccc([N+](=O)[O-])c1)c1ccc2c(c1)OCO2`, the fold change was 1.37 (inactive).
With `Cc1nn(-c2ccccc2)c2c1C(c1cccc([N+](=O)[O-])c1)N(c1ccccc1)C(=O)N2` (centres undefined) the figure was 1.17 (inactive); with `CCOc1cc(NC(=S)NCCCN(C)C)c(OCC)cc1NC(=O)C1CC1`, 0.96 (inactive).
Under `C=CCSc1nc2ccccc2[nH]1` stands 1.17 (inactive); under `O=c1oc(/C=C/c2ccccc2)nc2ccccc12`, 4.63 (active); under `CN(NC(=O)c1ccccc1)c1nc2ccccc2nc1C(F)(F)F`, 1.32 (inactive).
Under `CCC(C)(C)c1ccc(OCC(=O)N(C)C)c(C(C)(C)CC)c1` stands 0.82 (inactive); under `O=C(Nc1ccc2c(c1)CCC2)c1ccc(Br)s1`, 11.1 (active).
Take `Cn1c(N)c(C(=O)COC(=O)/C=C/c2ccc(OC(F)F)cc2)c(=O)n(C)c1=O`: the fold change is 1.25 (inactive).
With `CC(=O)c1cc(C#N)c(N2CCCCC2)nc1C` the figure was 1.09 (inactive); with `Cc1ccc(OCC(=O)NC(C)c2ccccc2)c([N+](=O)[O-])n1` (centres undefined), 1.1 (inactive).
With `O=c1cc(CSc2ccc(Cl)cc2)nc(N2CCOCC2)[nH]1` the figure was 1.5 (inactive).
Under `O=C(NCc1cccnc1)c1nc(-c2cccs2)no1` stands 1.23 (inactive); under `COc1ccccc1N1CCN(C(=O)c2cc(-c3ccc(Br)cc3)on2)CC1`, 1.31 (inactive).
Consider `CN1CCN(/N=C/c2ccc(-c3ccc([N+](=O)[O-])cc3)o2)CC1`, for which the fold change was 1.75 (inactive).
With `CCCOc1ccc2c3c(c(=O)oc2c1OCCC)CCC3` the figure was 5.55 (active); with `NC(=O)N1CCc2ccccc21`, 1.08 (inactive).
On to `COc1ccc(-c2cn3ccsc3n2)cc1`, for which the fold change is 5.24 (active).
With `CN1CCN(CC(=O)Nc2cccc([N+](=O)[O-])c2)CC1` the figure was 1.37 (inactive); with `CCOC(=O)CCCNC(=O)COC(=O)/C=C/c1ccc2c(c1)OCO2`, 1.06 (inactive).
As for `O=C(CSc1ccsc1[N+](=O)[O-])N1CCCCC1`, the fold change was 1.39 (inactive).
With `O=C(COc1ccc(Cl)cc1)NCc1nnc(SCC(=O)NCC2CCCO2)o1` (centres undefined) the figure was 1.01 (inactive).
With `O=C(/C=C\c1cn(-c2ccccc2)nc1-c1cccs1)N1CCOCC1` the figure was 0.42 (inactive); with `CCOc1ccc2nc(C(=O)N3CCCC(C)C3)sc2c1` (centres undefined), 8.66 (active); with `Cc1ccc(S(=O)(=O)N(CC(=O)NN=C2CCN(C)CC2)c2ccc(F)cc2)cc1`, 0.83 (inactive).
For `CN(C)c1nccc(NCc2ccccc2)c1C#N`, the fold change is 1.55 (inactive).
With `CN1CCNC(=O)C1CC(=O)N1CC=C(c2ccc(F)cc2)CC1` (centres undefined) the figure was 1.04 (inactive); with `C/C(=N/OC(=O)c1cccc(C(F)(F)F)c1)c1cnccn1`, 1.18 (inactive); with `CN(C)CCOc1cccc(Br)c1`, 1.12 (inactive).
With `OCCNCc1cccc(OCc2ccccc2Cl)c1` the figure was 0.98 (inactive).
Under `O=C(Nc1ccc(Cl)cn1)Nc1cccs1` stands 1.65 (inactive); under `O=[N+]([O-])c1cc(Br)c(O)c(/C=N/Nc2nc3ccccc3s2)c1`, 0.65 (inactive); under `c1ccc(C2=Nc3cccc4cccc(c34)N2)cc1`, 1.21 (inactive).
Take `O=C(CN1C(=O)/C(=C/c2ccccc2F)Sc2ccccc21)NCc1cccnc1`: the fold change is 0.69 (inactive).
With `COc1ccccc1OCc1nc2ccccc2s1` the figure was 4.3 (active); with `Cc1ccc(C(=O)NCCNC(=O)c2ccccc2)cc1`, 1.15 (inactive).
As for `CC1CCN(CC(=O)c2c[nH]c3ccccc23)CC1`, the fold change was 0.78 (inactive).
Under `Cc1ccc(-n2c(C)cc(C(=O)CN3C(=O)C(=O)N(C4CCCC4)C3=O)c2C)cc1` stands 0.71 (inactive); under `COc1cccc(/C=C/C(=O)Nc2ccc3c(c2)OCCO3)c1`, 6.74 (active).
With `Cc1ccc2c(c1)C(O)(CC(=O)c1cccc(-n3cccc3)c1)C(=O)N2` (centres undefined) the figure was 1.11 (inactive); with `CC(=O)Nc1cccc(-c2csc(Nc3cccc(C)n3)n2)c1`, 8.2 (active).
Under `CNC(=S)Nc1ccc([N+](=O)[O-])cc1` stands 1.13 (inactive); under `COC(=O)c1ccc(NC(=O)c2ccco2)cc1`, 2.51 (inactive); under `C=CCn1c(-c2sc(-c3ccccc3)nc2C)n[nH]c1=S`, 1.29 (inactive).
As to `NS(=O)(=O)c1cccc(NC(=O)COC(=O)/C=C/c2ccco2)c1`, the fold change is 1.19 (inactive).
With `O=C(Nc1cccc(-c2nc3ncccc3o2)c1)c1ccco1` the figure was 0.74 (inactive); with `O=c1oc2c(CN3CCCCC3)c(O)ccc2c2c1CCCCC2`, 1.01 (inactive); with `COc1ccc(-c2cc(C)nc3nc(N)nn23)cc1`, 1.23 (inactive).
Take `CCOC(=O)c1ccc(NC2Nc3cc(C)nn3S2)cc1` (centres undefined): the fold change was 1.14 (inactive).
